This note sets out measurements from publication PMC7862700, “An all-to-all approach to the identification of sequence-specific readers for epigenetic DNA modifications on cytosine”.

Common to all, as to assay: DAPPL (digital affinity profiling via proximity ligation, sequencing); 10 mM Tris-HCl pH 7.5, 50 mM NaCl, 1 mM DTT, 4% glycerol, room temperature, 30 min; GST-TFs on glutathione beads, 16-mer random dsDNA library, 0.1% formaldehyde crosslink after washing; high values mean tight binding
Common to all, as to details: protein: recombinant; tags: N-terminal GST; dsDNA, one strand shown

In assay [1] the target is T1, GABPA (Homo sapiens, UniProt Q06546 1-454).
T1 sequence: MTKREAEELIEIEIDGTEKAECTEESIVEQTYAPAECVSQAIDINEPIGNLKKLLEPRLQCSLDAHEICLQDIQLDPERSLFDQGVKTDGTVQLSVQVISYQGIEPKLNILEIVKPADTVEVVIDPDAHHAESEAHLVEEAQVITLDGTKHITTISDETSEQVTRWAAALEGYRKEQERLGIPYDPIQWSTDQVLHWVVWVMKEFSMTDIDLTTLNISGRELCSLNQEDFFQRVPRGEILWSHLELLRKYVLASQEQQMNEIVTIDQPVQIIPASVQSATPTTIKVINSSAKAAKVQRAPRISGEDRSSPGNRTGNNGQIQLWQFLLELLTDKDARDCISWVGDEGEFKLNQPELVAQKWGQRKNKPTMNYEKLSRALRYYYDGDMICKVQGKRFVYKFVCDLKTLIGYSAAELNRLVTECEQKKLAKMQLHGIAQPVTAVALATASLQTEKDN
In short, it runs like this:
(§1)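 GST fusions of human transcription factors were expressed in yeast and captured with glutathione beads. Once given DNA barcodes and pooled alongside a tag-only sample, they were incubated for 30 min at room temperature with 200 nmole of a random double-stranded 16-mer DNA library in Tris/NaCl/DTT/glycerol buffer, then washed, crosslinked (0.1% formaldehyde), proximity-ligated, PCR-amplified and sequenced on an Illumina NextSeq500. The binding signal of each hexamer is its read frequency for a factor divided by its frequency for the tag-only sample.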

Assay [2] concerns the target SPIB (Homo sapiens, UniProt Q01892 1-262). In short, it runs like this:
as §1

Assay [3] deals with ETV5 (Homo sapiens, UniProt P41161 1-510). In short, it runs like this: as §1
Chain of ETV5 (P41161 whole entry): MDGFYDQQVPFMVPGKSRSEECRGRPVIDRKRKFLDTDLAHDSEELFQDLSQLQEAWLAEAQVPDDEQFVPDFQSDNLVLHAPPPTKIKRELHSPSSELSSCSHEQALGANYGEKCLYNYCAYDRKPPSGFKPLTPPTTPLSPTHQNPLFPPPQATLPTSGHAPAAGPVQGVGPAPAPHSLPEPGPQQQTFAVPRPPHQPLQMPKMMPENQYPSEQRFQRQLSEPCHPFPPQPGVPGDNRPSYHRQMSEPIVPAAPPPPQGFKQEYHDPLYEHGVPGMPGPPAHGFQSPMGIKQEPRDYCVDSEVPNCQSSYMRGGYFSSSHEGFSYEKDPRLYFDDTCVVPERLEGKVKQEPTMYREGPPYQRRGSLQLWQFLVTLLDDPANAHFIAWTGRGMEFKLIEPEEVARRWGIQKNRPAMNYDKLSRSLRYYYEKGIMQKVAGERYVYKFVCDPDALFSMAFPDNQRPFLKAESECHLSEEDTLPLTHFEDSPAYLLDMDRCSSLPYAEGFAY
The target of assay [4] is ELF4 (Homo sapiens, UniProt Q99607 1-663). In short, it runs like this:
as §1

Assay [5] has as its target T2, ELK4 (Homo sapiens, UniProt P28324-2 1-405).
T2 sequence: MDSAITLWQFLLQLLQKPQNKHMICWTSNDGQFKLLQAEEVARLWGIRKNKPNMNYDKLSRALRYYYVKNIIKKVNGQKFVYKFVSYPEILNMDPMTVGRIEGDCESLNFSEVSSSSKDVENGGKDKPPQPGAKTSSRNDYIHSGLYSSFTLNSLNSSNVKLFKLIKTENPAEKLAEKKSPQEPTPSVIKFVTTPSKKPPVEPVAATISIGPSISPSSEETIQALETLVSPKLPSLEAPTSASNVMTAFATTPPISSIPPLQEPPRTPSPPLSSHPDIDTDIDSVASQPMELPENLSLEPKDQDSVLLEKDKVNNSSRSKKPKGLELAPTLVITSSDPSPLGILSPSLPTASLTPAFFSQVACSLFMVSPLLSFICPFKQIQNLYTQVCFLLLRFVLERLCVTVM
In short, it runs like this:
as §1

The target of assay [6] is T3, ETV2 (Homo sapiens, UniProt O00321 1-342).
T3 sequence: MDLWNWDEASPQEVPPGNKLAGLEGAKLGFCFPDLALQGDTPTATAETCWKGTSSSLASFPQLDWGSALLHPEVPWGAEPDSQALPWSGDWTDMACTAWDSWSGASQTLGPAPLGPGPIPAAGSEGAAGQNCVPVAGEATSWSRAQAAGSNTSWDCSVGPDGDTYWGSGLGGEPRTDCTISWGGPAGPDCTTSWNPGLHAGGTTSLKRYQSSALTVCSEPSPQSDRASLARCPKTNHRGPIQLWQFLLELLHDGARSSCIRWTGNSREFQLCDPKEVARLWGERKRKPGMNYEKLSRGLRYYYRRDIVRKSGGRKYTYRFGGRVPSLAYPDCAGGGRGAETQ
Put shortly:
as §1

In assay [7] the target is T4, ETV3L (Homo sapiens, UniProt Q6ZN32 1-361).
T4 sequence: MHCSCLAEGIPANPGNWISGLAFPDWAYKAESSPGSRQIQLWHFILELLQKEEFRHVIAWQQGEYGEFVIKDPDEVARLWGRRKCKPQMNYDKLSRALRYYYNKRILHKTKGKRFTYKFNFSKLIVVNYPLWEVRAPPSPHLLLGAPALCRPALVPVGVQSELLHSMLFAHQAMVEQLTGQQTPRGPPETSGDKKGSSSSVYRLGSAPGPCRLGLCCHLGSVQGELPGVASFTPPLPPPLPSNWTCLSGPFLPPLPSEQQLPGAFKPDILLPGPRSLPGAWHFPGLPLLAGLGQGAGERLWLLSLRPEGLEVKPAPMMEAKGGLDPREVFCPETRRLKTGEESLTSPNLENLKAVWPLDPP
In short, it runs like this:
as §1

The target in assay [8] is T5, ETV7 (Homo sapiens, UniProt Q9Y603 1-341).
T5 sequence: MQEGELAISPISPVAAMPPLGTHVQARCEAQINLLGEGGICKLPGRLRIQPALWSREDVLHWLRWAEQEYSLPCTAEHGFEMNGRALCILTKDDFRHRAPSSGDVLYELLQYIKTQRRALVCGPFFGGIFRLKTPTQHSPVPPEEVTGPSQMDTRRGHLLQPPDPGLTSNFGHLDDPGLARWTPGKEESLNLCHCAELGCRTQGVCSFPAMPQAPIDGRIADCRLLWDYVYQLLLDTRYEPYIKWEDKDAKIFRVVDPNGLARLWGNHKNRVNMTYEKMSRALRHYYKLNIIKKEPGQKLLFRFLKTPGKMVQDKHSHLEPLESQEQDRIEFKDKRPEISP
Put shortly: as §1

Assay [9] concerns the target ETV6 (Homo sapiens, UniProt P41212 1-452). In short, it runs like this: as §1
Assay [10] has as its target ELF1 (Homo sapiens, UniProt P32519 1-619). Put shortly: as §1
In assay [11] the target is T6, FEV (Homo sapiens, UniProt Q99581 1-238).
T6 sequence: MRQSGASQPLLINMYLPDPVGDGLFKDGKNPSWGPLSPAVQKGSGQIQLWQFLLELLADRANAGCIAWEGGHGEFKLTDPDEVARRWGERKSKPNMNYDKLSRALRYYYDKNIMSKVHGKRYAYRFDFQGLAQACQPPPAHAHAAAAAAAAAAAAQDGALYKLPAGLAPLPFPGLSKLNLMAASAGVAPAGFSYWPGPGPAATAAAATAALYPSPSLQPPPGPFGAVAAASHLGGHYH
In short, it runs like this: as §1

Assay [12] concerns the target ETV1 (Homo sapiens, UniProt P50549 1-477). Put shortly: as §1
Assay [13] deals with T7, ERF (Homo sapiens, UniProt P50548 1-548).
T7 sequence: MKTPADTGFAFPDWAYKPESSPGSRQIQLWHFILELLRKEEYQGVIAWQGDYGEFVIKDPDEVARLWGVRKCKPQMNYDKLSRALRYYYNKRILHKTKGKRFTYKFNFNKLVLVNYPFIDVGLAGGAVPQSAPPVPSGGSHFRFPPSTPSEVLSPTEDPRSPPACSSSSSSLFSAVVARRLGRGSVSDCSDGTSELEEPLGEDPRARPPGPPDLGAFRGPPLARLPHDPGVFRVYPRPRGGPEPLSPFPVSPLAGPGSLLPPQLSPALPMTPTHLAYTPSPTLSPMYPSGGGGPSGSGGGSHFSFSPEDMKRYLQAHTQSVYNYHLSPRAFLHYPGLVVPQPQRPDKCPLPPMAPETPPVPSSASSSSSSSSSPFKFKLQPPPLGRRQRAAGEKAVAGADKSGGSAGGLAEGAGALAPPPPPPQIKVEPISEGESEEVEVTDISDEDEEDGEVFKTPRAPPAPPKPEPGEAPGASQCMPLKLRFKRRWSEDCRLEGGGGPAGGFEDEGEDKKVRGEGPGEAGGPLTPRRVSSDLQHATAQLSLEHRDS
In short, it runs like this:
as §1

In assay [14] the target is T8, ETS2 (Homo sapiens, UniProt P15036 1-469).
T8 sequence: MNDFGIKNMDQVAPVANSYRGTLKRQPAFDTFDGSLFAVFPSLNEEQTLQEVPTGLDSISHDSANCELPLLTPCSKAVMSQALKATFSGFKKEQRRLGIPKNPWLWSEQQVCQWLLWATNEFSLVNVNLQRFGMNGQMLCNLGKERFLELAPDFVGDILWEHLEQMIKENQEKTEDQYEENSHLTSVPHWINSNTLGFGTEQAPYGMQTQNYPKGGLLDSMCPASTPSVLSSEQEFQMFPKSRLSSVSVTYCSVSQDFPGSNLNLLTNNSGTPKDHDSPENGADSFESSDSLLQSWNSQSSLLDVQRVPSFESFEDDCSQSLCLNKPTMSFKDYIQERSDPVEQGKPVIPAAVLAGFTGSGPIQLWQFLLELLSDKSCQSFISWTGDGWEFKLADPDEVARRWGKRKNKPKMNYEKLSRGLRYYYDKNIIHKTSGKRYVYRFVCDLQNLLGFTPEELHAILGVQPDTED
In short, it runs like this: as §1

For assay [15], the target named is T9, EHF (Homo sapiens, UniProt Q9NZC4 1-300).
T9 sequence: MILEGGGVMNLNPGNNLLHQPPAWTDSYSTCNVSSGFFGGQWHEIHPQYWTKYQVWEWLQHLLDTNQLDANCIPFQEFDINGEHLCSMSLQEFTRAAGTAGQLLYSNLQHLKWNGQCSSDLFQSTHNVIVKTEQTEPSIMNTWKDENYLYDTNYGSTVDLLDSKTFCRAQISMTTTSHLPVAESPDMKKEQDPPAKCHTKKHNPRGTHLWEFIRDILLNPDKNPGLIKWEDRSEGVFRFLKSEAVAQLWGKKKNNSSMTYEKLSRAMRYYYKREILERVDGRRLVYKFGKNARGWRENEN
In short, it runs like this: as §1

The target of assay [16] is T10, SPDEF (Homo sapiens, UniProt O95238 1-335).
T10 sequence: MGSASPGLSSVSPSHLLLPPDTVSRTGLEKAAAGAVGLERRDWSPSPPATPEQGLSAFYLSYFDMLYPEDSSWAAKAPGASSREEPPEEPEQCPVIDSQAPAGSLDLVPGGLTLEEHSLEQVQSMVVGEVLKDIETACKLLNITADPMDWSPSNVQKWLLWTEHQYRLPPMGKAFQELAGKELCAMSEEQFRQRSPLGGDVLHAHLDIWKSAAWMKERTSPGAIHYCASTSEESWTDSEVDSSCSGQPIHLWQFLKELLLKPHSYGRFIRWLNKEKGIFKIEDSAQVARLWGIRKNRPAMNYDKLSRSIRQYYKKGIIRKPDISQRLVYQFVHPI
In short, it runs like this: as §1

Assay [17] deals with T11, ETV3 (Homo sapiens, UniProt P41162-2 1-143).
T11 sequence: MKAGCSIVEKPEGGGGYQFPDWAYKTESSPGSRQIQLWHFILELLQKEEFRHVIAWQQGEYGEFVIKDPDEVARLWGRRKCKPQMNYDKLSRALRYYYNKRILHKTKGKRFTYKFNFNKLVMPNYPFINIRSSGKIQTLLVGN
In short, it runs like this:
as §1

Chain of SPIB (Q01892 whole entry): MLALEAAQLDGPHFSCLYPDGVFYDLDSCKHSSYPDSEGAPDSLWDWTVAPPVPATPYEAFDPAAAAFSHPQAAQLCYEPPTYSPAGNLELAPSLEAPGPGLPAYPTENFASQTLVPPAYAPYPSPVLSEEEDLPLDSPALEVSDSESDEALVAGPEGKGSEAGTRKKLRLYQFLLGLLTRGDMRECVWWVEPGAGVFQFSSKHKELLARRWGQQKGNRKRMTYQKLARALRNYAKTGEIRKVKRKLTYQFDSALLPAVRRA
Chain of ETV6 (P41212 whole entry): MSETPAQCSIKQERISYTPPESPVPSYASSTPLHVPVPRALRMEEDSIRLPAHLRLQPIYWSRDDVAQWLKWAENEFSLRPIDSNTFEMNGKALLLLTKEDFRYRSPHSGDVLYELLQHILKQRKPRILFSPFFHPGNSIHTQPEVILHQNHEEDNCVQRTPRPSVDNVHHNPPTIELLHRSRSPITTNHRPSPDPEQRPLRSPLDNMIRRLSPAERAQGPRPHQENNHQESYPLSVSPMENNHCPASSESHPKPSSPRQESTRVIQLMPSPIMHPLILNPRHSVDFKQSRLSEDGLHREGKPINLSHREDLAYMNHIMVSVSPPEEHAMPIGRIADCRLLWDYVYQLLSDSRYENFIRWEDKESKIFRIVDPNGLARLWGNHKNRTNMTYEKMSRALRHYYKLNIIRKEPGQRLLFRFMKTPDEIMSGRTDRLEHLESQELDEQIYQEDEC
Chain of ETV1 (P50549 whole entry): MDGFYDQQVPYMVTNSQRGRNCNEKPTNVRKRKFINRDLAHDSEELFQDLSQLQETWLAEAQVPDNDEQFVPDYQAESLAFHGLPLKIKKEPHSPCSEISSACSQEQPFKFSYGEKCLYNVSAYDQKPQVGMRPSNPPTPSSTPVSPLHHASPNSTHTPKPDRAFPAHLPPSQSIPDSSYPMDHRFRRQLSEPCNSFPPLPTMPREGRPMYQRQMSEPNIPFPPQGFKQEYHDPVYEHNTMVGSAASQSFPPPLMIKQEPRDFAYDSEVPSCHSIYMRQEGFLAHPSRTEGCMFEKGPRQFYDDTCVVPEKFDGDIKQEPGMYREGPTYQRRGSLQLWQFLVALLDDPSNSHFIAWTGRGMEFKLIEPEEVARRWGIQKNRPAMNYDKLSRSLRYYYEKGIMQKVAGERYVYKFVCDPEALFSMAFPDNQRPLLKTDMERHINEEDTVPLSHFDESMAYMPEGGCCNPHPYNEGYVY
Chain of ELF1 (P32519 whole entry): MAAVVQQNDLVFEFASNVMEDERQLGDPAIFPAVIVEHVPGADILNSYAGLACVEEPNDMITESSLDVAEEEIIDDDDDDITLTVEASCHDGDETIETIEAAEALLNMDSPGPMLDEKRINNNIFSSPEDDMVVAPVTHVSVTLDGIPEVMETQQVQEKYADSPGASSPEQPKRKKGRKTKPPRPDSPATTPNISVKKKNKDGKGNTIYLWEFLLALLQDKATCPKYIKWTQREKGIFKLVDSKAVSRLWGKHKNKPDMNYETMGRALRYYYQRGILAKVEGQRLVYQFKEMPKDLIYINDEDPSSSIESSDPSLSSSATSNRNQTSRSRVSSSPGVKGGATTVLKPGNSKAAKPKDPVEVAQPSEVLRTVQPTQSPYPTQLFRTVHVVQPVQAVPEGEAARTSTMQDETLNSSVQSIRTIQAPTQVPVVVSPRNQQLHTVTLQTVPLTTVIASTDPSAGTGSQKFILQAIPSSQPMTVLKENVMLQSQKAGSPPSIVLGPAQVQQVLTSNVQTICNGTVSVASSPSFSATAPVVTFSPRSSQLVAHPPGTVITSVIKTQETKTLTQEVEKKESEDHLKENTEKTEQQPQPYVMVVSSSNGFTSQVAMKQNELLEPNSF
Chain of ELF4 (Q99607 whole entry): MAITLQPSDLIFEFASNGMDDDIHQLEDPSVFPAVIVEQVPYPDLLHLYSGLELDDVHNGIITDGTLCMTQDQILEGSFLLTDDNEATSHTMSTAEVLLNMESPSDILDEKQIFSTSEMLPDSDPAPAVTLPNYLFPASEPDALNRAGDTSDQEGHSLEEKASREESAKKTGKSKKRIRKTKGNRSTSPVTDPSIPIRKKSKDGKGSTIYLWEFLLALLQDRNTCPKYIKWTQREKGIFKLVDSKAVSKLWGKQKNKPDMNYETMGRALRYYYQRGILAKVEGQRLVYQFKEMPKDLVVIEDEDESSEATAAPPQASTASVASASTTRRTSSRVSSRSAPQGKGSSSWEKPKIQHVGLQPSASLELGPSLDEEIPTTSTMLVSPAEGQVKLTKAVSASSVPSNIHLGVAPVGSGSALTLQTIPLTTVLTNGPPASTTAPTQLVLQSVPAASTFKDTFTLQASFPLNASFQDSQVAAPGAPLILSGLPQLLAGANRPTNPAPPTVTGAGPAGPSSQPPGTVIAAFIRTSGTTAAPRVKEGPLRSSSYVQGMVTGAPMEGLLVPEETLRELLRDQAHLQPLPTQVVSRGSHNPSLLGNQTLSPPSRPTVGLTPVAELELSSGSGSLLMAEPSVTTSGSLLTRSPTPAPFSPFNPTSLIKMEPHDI

Consider CGCGTA, for which the binding signal in assay [1] is 1.01 fold enrichment (6-mer frequency, TF over GST control); in [2], 1.05 fold enrichment (6-mer frequency, TF over GST control); in [3], 1 fold enrichment (6-mer frequency, TF over GST control); in assay [4], 1.08 fold enrichment (6-mer frequency, TF over GST control); in assay [5], 1.07 fold enrichment (6-mer frequency, TF over GST control); in assay [6], 1.03 fold enrichment (6-mer frequency, TF over GST control). In addition, the binding signal in assay [7] is 1.01 fold enrichment (6-mer frequency, TF over GST control); in [8], 1.07 fold enrichment (6-mer frequency, TF over GST control); in [9], 1.01 fold enrichment (6-mer frequency, TF over GST control).

On to CGCACG, for which the binding signal was 1.02 fold enrichment (6-mer frequency, TF over GST control) in assay [1]; 1.01 fold enrichment (6-mer frequency, TF over GST control) in [10]; 1.06 fold enrichment (6-mer frequency, TF over GST control) in [2]; 1.02 fold enrichment (6-mer frequency, TF over GST control) in assay [11]; 1.06 fold enrichment (6-mer frequency, TF over GST control) in [3]; 1.04 fold enrichment (6-mer frequency, TF over GST control) in [4]. For the same sequence, the binding signal is 1.1 fold enrichment (6-mer frequency, TF over GST control) in [5]; 1.09 fold enrichment (6-mer frequency, TF over GST control) in [6]; 1.04 fold enrichment (6-mer frequency, TF over GST control) in assay [12]; 1.06 fold enrichment (6-mer frequency, TF over GST control) in [13]; 1.01 fold enrichment (6-mer frequency, TF over GST control) in assay [7]; 1.02 fold enrichment (6-mer frequency, TF over GST control) in assay [14]. Also, the binding signal is 1.06 fold enrichment (6-mer frequency, TF over GST control) in assay [8] and 1.08 fold enrichment (6-mer frequency, TF over GST control) in assay [9].

As for CGTCCA, the binding signal was 1.04 fold enrichment (6-mer frequency, TF over GST control) in assay [1]; 1.05 fold enrichment (6-mer frequency, TF over GST control) in [10]; 1.02 fold enrichment (6-mer frequency, TF over GST control) in [15]; 1 fold enrichment (6-mer frequency, TF over GST control) in assay [2]; 1.02 fold enrichment (6-mer frequency, TF over GST control) in assay [3]; 1 fold enrichment (6-mer frequency, TF over GST control) in assay [5]. The binding signal in assay [12] is 1.08 fold enrichment (6-mer frequency, TF over GST control); in [13] it was 1.02 fold enrichment (6-mer frequency, TF over GST control); in [7], 1.13 fold enrichment (6-mer frequency, TF over GST control); in assay [16] it was 1.07 fold enrichment (6-mer frequency, TF over GST control); in assay [17], 1.03 fold enrichment (6-mer frequency, TF over GST control); in assay [9], 1.04 fold enrichment (6-mer frequency, TF over GST control).
